The text below walks through data of PubChem BioAssay (Tox21).

Results filed as inconclusive are left out. Unmarked numbers belong to inactive results. Activity calls are given as the source filed them. Calls come from the whole dose curve; as a rule, active = well fitted activation curve with a large enough effect in the signal ratio in the repeat runs (not every such curve was filed as active); inconclusive = weak or mixed curves; inactive = flat fitted curve, though single readings scatter; the % refers to the signal ratio.
% is set by controls: 0 for no effect and ±100 for the full control effect.

This assay in a line: qHTS assay to identify small molecule agonists of H2AX (AID 1224845). The following applies: CHO-K1 phospho-H2AX Ser139 HTRF, 3 h; series mostly up to 154 µM; activation (H2AX phosphorylation): at the top concentration. The gist of the method:
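Wild-type CHO-K1 cells, plated overnight, exposed 3hr at 37C to 15 concentrations (0.76% DMSO final). Lysed, then HTRF anti-pH2AX (S139) cryptate and anti-H2AX-d2 antibodies, 24 hr room temperature; 665/620 nm emission read.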
Background: qHTS replaces the single test concentration by a dilution series.
Regarding `CCOC(=O)C1(c2ccccc2)CCN(CCC(C#N)(c2ccccc2)c2ccccc2)CC1`, the “activation (H2AX phosphorylation)” value is -2.22% [at 70.9 µM]. `FC(Cl)(Cl)Cl`: the “activation (H2AX phosphorylation)” value was -3.21%.

As to `CC(C)CC(C)(c1ccc(O)cc1)c1ccc(O)cc1`, the “activation (H2AX phosphorylation)” value is 3.27%. Still for that read-out and setting: the figure for `CC(=O)Nc1ccc2c(c1)Cc1ccccc1-2` is 0.0894%; for `CC(C)[C@H](C(=O)OC(C#N)c1cccc(Oc2ccccc2)c1)c1ccc(OC(F)F)cc1` (some centres not stated) it is -2.96%; for `CCOC(=O)OC1=C(c2cc(C)ccc2C)C(=O)NC12CCC(OC)CC2` (configuration not stated) it is 1.82%.

For the molecule `C[C@H]1CC[C@@H]2[C@@H](C)[C@H]3[C@H](C[C@H]4[C@@H]5CC=C6CC(O[C@@H]7O[C@H](CO)[C@H](O)[C@H](O[C@@H]8O[C@H](CO)[C@@H](O)[C@H](O)[C@H]8O)[C@H]7O[C@H]7O[C@@H](C)[C@H](O)[C@@H](O)[C@H]7O)CC[C@]6(C)[C@H]5CC[C@]34C)N2C1` (some centres not stated), the “activation (H2AX phosphorylation)” value is -3.98%. Still for that read-out and setting: the figure for `Clc1ccc(-c2ccc(Cl)c(Cl)c2Cl)c(Cl)c1Cl` is -4.78%; for `Cn1cc(C2=C(c3cn(C4CCN(Cc5ccccn5)CC4)c4ccccc34)C(=O)NC2=O)c2ccccc21` it is 4.61% [at 70.9 µM]; for `CCCCCCCCCCCCCN1CC(C)OC(C)C1` (configuration not stated) it is -0.978%. Regarding `N#CCCSCCC#N`, the “activation (H2AX phosphorylation)” value was -2.38%. As to `O=C(O)COc1nc(Cl)c(Cl)cc1Cl`, the “activation (H2AX phosphorylation)” value is -3.81%. Regarding `O=C1NCN(c2ccccc2)C12CCN(CC1COc3ccccc3O1)CC2` (configuration not stated), the “activation (H2AX phosphorylation)” value is -0.788% [at 70.9 µM].

For `c1ccc2cc3c(cc2c1)-c1cccc2cccc-3c12`, the “activation (H2AX phosphorylation)” value was -0.146%.

`CCCN(CC)CC1COC2(CCC(C(C)(C)C)CC2)O1` (configuration not stated): the “activation (H2AX phosphorylation)” value is -1.91%. On to `CC(C)(C)OO`, for which the “activation (H2AX phosphorylation)” value is 0.131%. With `NNC(=O)c1ccccc1`, the “activation (H2AX phosphorylation)” value was -0.941%. Take `Fc1cccc(Cl)c1CCl`: the “activation (H2AX phosphorylation)” value is -2.39%. For `N#CC(Cl)Cl`, the “activation (H2AX phosphorylation)” value is -0.875%. For the molecule `c1ccc2c(c1)[nH]c1cnccc12`, the “activation (H2AX phosphorylation)” value is -0.176%. On to `FC(F)(F)c1cccc(C2=CCN(CCc3ccc4ccccc4c3)CC2)c1`, for which the “activation (H2AX phosphorylation)” value is -3.53% [at 70.9 µM]. Take `BrC(Br)Br`: the “activation (H2AX phosphorylation)” value is -0.472%. Still for that read-out and setting: the figure for `Cc1cc(C(F)(C(F)(F)F)C(F)(F)F)ccc1NC(=O)c1cccc(I)c1C(=O)NC(C)(C)CS(C)(=O)=O` is -0.197% [at 70.9 µM]; for `CCCN(CCC)CCc1c[nH]c2ccccc12` it is 1.77%. Take `CC(C)OS(C)(=O)=O`: the “activation (H2AX phosphorylation)” value is 1.24%. For the molecule `N#CNC#N`, the “activation (H2AX phosphorylation)” value is -4.25%. On to `C[C@@H]1O[C@@H](O[C@H]2C[C@@H](O)[C@]3(CO)[C@H]4[C@H](O)C[C@]5(C)[C@@H](C6=CC(=O)OC6)CC[C@]5(O)[C@@H]4CC[C@]3(O)C2)[C@H](O)[C@H](O)[C@H]1O`, for which the Potency result was “inactive”.
